Several values for one entry are separate records, joined by “and”; a condition that tells them apart may be missing. Equal values may be shown once. More than one record can exist for a structure, and the calls need not agree. Activity calls are given as the source filed them. Entries that show only a call come without a potency. Unless noted, calls come from the whole dose curve; as a rule, active = well fitted curve in the direction sought with a large enough effect in the repeat runs; inconclusive = weak or mixed curves; inactive = no such curve, though single readings can be large; an effect the other way counts as inactive or inconclusive.
How the values were obtained:
[1] = qHTS assay to identify small molecule antagonists of the thyroid receptor (TR) signaling pathway - cell viability counter screen (AID 743064); note: nearly all actives have a fitted effect of over 50% in size; note: potency is the fitted concentration of half-maximal effect
Procedure, shortened: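 GH3.TRE-Luc rat pituitary cells carrying a TRE-luciferase reporter were treated with compound plus 1 nM T3 (final) for 23.5 h at 37 °C. Viability was then read in the same wells by CellTiter-Fluor fluorescence after a further 30 min.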

[2] = molecular target: Estrogen receptor (Homo sapiens) (UniProt P03372); assay: qHTS assay to identify small molecule antagonists of the estrogen receptor alpha (ER-alpha) signaling pathway (AID 743069; active = well fitted curve in the direction sought with a large enough effect in the signal ratio in the repeat runs, not every such curve was filed as active; inconclusive = weak or mixed curves, or effect the other way; inactive = no such curve, though single readings can be large or run the other way; the % refers to the signal ratio; note: potency is the fitted concentration of half-maximal effect)
Procedure, shortened: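 ER-alpha-UAS-bla GripTite HEK293 line; 2% charcoal-stripped FBS overnight; plated, 4 hr 37C/5% CO2; cpd in DMSO + 17beta-estradiol, 18 hr 37C; LiveBLAzer B/G FRET substrate 2 hr RT; fluorescence intensity.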

[3] = qHTS assay to identify small molecule antagonists of the estrogen receptor alpha (ER-alpha) signaling pathway - cell viability counter screen (AID 743074; calls by dose curve;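 note: HEK293 cells carrying ER-alpha-UAS-bla reporter stimulated with 17beta-estradiol; nearly all actives have a fitted effect of over 45% in size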; note: potency is the fitted concentration of half-maximal effect)
[4] = molecular target: Estrogen receptor (Homo sapiens) (UniProt P03372); assay: qHTS assay to identify small molecule agonists of the estrogen receptor alpha (ER-alpha) signaling pathway (AID 743075; calls by dose curve;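 note: HEK293 GripTite cells with ER-alpha and UAS-driven beta-lactamase reporter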; note: potency is the fitted concentration of half-maximal effect)
[5] = molecular target: Estrogen receptor (Homo sapiens) (UniProt P03372); assay: qHTS assay to identify small molecule agonists of the estrogen receptor alpha (ER-alpha) signaling pathway using the BG1 cell line (AID 743079); conditions: BG1Luc4E2 cells, ERE-luciferase agonist, 22 h; activation: at 70.3 µM (top of the series) unless noted; note: nearly all actives have a fitted effect of over 20% in size; note: potency is the fitted concentration of half-maximal effect
[6] = qHTS assay to identify small molecule antagonists of the estrogen receptor alpha (ER-alpha) signaling pathway using the BG1 cell line (AID 743080; calls by dose curve;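 note: BG1 cells stimulated with 17beta-estradiol alongside compound; nearly all actives have a fitted effect of over 25% in size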)
Procedure, shortened: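 BG1-Luc-4E2 cells (endogenous full-length ER-alpha, 4xERE luciferase) hormone-starved 5 days in charcoal-stripped FBS, plated 4,000/well for 24 h, then compound plus 17beta-estradiol for 21.5 h at 37 C; ONE-Glo luminescence read.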

[7] = qHTS assay to identify small molecule antagonists of the estrogen receptor alpha (ER-alpha) signaling pathway using the BG1 cell line - cell viability counter screen (AID 743081);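 note: compound given together with 17beta-estradiol as the ER stimulus; nearly all actives have a fitted effect of over 45% in size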; note: potency is the fitted concentration of half-maximal effect
Aromatase (Homo sapiens) = Aromatase (Homo sapiens) (UniProt P11511); assay: qHTS assay to identify aromatase inhibitors (AID 743083); note: nearly all actives have a fitted effect of over 55% in size; note: potency is the fitted concentration of half-maximal effect
[8] = qHTS assay to identify aromatase inhibitors - cell viability counter screen (AID 743084);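 note: cells stimulated with testosterone during compound exposure; nearly all actives have a fitted effect of over 55% in size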; note: potency is the fitted concentration of half-maximal effect
[9] = molecular target: Aryl hydrocarbon receptor (Homo sapiens) (UniProt P35869); assay: qHTS assay to identify small molecule that activate the aryl hydrocarbon receptor (AhR) signaling pathway (AID 743085); note: nearly all actives have a fitted effect of over 15% in size; note: potency is the fitted concentration of half-maximal effect;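 for activation: HG2L7.5c1 human HepG2 liver cells with stably integrated DRE-driven firefly reporter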
Procedure, shortened: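 HepG2 cells (HG2L7.5c1) stably carrying a firefly luciferase reporter driven by 20 dioxin responsive elements were exposed to compound for 24 h at 37C after a 5 h settling period; luminescence rise (ONE-Glo) indicated activation.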

[10] = molecular target: Peroxisome proliferator-activated receptor gamma (Homo sapiens) (UniProt P37231); assay: qHTS assay to identify small molecule agonists of the peroxisome proliferator-activated receptor gamma (PPARg) signaling pathway (AID 743094; active = well fitted activation curve with a large enough effect in the signal ratio in the repeat runs, not every such curve was filed as active; inconclusive = weak or mixed curves, or effect the other way; inactive = no such curve, though single readings can be large or run the other way; the % refers to the signal ratio)
Procedure, shortened: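 GeneBLAzer PPARg UAS-bla HEK293H cells carrying a stably integrated beta-lactamase reporter were pre-incubated 5 h at 37C, then exposed to compounds in DMSO for 17 h at 37C; LiveBLAzer B/G FRET substrate was added for 1 h at room temperature and fluorescence read.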

[11] = molecular target: Peroxisome proliferator-activated receptor gamma (Homo sapiens) (UniProt P37231); assay: qHTS assay to identify small molecule antagonists of the peroxisome proliferator-activated receptor gamma (PPARg) signaling pathway (AID 743191; calls by dose curve; note: nearly all actives have a fitted effect of over 30% in size)
Procedure, shortened: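 Beta-lactamase reporter under UAS control in HEK293H PPARg-bla cells; compound treatment 17 h at 37C. Read-out: fluorescence intensity after 1 h room-temperature incubation with LiveBLAzer B/G FRET substrate.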

[12] = qHTS assay to identify small molecule antagonists of the peroxisome proliferator-activated receptor gamma (PPARg) signaling pathway - cell viability counter screen (AID 743194); conditions: Potency: co-treated with 50 nM rosiglitazone unless noted; note: nearly all actives have a fitted effect of over 55% in size; note: potency is the fitted concentration of half-maximal effect
Procedure, shortened: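 Viability was measured as CellTiter-Glo luminescence in GeneBLAzer PPARg UAS-bla HEK293H cells. These cells had been exposed 17 h at 37 C to compounds together with rosiglitazone at 50 nM final, with the beta-lactamase readout taken in the same wells.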

[13] = qHTS assay for small molecule agonists of the antioxidant response element (ARE) signaling pathway (AID 743202; active = well fitted activation curve with a large enough effect in the signal ratio in the repeat runs, not every such curve was filed as active; inconclusive = weak or mixed curves, or effect the other way; inactive = no such curve, though single readings can be large or run the other way; the % refers to the signal ratio; note: potency is the fitted concentration of half-maximal effect)
Procedure, shortened: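 Quantitative high-throughput format in HepG2 cells bearing an integrated ARE-beta-lactamase reporter. Compound exposure lasted 16 h at 37 C, and fluorescence was read 2 h after adding LiveBLAzer B/G substrate at room temperature.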

[14] = qHTS assay for small molecule agonists of the antioxidant response element (ARE) signaling pathway - cell viability counter screen (AID 743203; calls by dose curve; note: nearly all actives have a fitted effect of over 55% in size; note: potency is the fitted concentration of half-maximal effect)
Procedure, shortened: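 CellSensor ARE-bla HepG2 cells, 2,000 per well, rested 5 hrs at 37C/5% CO2, then exposed to compound in DMSO for 16 hrs; viability read as CellTiter-Glo luminescence after 30 min at room temperature, in the reporter wells.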

[15] = qHTS assay for small molecule activators of the heat shock response signaling pathway - cell viability counter screen (AID 743209); note: nearly all actives have a fitted effect of over 50% in size; note: potency is the fitted concentration of half-maximal effect
Procedure, shortened: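 CellSensor HSE-bla HeLa cells, plated overnight at 37 C/5% CO2, were exposed to compounds in DMSO for 5 h at 37 C. Viability was then read in the same wells by CellTiter-Glo luminescence after 30 min at room temperature.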

[16] = qHTS assay for small molecule activators of the heat shock response signaling pathway (AID 743210; active = well fitted activation curve with a large enough effect in the signal ratio in the repeat runs, with a control signal flat, not every such curve was filed as active; inconclusive = weak or mixed curves; the % refers to the signal ratio;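 note: HeLa cells with beta-lactamase reporter driven by heat shock elements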)
Procedure, shortened: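 HeLa HSE-bla cells, overnight plating; cpd in DMSO 5 h, 37 C; LiveBLAzer B/G FRET substrate 2.5 h RT; fluorescence intensity read.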

[17] = qHTS assay to identify small molecule antagonists of the thyroid receptor (TR) signaling pathway (AID 743065); note: nearly all actives have a fitted effect of over 55% in size; note: potency is the fitted concentration of half-maximal effect
Procedure, shortened: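 Antagonism measured as loss of luciferase signal in GH3 cells stably carrying a TRE-luciferase reporter, co-treated with compound and T3 (1 nM final) for 23.5 h at 37 C. Viability was read in the same well by CellTiter-Fluor.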

[18] = system: thyroid hormone receptor (rat, GH3 cells); assay: qHTS assay to identify small molecule agonists of the thyroid receptor (TR) signaling pathway (AID 743066; calls by dose curve)
[19] = qHTS assay to identify small molecule that activate the aryl hydrocarbon receptor (AhR) signaling pathway - cell viability counter screen (AID 743086); note: nearly all actives have a fitted effect of over 45% in size; note: potency is the fitted concentration of half-maximal effect
Procedure, shortened: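 Cytotoxicity counter screen: CellTiter-Fluor signal (30 min, 37 C) in 4000 HepG2 cells/well carrying the DRE-luciferase reporter, following 24 h compound exposure at 37 C.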

Sequence of Aromatase (Homo sapiens) (P11511 whole entry, looked up): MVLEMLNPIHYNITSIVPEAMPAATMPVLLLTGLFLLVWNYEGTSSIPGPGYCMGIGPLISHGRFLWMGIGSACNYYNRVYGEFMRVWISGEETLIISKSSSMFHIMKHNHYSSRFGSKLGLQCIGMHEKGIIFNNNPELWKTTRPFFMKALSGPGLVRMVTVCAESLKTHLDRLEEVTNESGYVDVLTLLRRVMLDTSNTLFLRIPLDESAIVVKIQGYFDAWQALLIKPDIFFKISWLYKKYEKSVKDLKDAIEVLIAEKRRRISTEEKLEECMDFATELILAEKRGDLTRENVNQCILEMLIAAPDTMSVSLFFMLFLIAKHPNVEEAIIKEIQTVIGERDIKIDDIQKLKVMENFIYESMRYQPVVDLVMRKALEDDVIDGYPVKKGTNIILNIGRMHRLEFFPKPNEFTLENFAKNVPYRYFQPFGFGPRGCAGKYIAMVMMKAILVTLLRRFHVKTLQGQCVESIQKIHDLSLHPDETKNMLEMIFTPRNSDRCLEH
Sequence of Aryl hydrocarbon receptor (Homo sapiens) (P35869 whole entry, looked up): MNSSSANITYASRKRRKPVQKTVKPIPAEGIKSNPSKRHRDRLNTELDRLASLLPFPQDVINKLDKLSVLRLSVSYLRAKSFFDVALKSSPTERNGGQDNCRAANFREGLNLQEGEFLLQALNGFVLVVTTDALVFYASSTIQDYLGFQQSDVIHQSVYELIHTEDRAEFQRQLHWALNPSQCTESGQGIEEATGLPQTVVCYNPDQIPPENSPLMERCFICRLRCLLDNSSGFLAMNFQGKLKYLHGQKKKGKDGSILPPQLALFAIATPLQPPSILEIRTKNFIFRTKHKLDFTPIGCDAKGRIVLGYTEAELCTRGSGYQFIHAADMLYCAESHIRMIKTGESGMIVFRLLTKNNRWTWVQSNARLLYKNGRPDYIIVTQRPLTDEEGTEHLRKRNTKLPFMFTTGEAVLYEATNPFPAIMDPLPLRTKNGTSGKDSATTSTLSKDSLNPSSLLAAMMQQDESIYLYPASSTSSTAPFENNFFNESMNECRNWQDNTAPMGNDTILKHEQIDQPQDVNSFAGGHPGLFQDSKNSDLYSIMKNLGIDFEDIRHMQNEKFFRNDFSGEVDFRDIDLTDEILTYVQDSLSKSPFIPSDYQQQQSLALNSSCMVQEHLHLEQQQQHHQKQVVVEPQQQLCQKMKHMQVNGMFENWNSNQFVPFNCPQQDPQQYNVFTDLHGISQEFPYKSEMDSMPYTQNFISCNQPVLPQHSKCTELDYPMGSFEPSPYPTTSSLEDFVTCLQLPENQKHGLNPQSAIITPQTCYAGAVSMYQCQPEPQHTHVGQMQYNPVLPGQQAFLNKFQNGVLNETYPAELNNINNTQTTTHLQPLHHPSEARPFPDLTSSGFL
Sequence of Estrogen receptor (Homo sapiens) (P03372 whole entry, looked up): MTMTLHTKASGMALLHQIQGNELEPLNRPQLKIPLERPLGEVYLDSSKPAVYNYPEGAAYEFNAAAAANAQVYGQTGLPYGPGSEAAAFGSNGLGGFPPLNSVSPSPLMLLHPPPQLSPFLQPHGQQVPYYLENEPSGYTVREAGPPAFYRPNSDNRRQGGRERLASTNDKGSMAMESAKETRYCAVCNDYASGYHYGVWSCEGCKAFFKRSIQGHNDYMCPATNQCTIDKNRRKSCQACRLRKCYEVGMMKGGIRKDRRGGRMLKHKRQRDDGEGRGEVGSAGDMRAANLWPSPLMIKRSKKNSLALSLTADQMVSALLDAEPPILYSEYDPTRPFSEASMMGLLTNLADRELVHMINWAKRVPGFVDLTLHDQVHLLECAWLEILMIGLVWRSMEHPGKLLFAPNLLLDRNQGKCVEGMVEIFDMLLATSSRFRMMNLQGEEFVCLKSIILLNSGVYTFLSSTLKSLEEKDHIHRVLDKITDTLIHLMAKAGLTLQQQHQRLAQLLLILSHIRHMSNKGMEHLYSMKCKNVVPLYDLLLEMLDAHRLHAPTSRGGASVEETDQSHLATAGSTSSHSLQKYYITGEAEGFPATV
Sequence of Peroxisome proliferator-activated receptor gamma (Homo sapiens) (P37231 whole entry, looked up): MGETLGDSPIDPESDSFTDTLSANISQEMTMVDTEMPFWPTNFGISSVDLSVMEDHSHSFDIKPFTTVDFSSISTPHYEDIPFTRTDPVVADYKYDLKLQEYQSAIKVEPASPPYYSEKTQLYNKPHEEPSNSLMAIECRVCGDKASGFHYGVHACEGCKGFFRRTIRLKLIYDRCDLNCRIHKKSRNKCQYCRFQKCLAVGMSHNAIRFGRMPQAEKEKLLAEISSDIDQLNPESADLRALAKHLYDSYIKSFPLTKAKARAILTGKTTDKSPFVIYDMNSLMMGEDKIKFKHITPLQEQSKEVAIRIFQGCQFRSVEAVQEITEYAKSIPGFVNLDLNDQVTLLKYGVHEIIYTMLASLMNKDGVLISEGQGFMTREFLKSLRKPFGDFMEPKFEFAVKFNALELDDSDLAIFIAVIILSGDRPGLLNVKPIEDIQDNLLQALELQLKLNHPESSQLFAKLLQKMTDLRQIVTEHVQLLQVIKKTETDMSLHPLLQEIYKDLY

Compound	Potency [1]	Potency [2]	Potency [3]	Potency [4]	Potency [5]	Potency [6]	Potency [7]	Potency (Aromatase (Homo sapiens))	Potency [8]	Potency [9]	Potency [10]	Potency [11]	Potency [12]	Potency [13]	Potency [14]	Potency [15]	Potency [16]	Potency [17]	Potency [18]	Potency [19]
CC(C)CON=O	inactive	inactive	inactive	inactive	inactive	inactive	inactive	inactive	inactive	inactive	inactive	inactive	inactive	inactive	inactive	inactive	inactive	–	–	–
CC(O)CN(CC(C)O)CC(C)O (stereo not given)	inactive	–	inactive	–	–	–	inactive	inactive	inactive	–	–	–	inactive	inactive	inactive	inactive	inactive	inactive	inactive	–
CCCCSP(=O)(SCCCC)SCCCC	–	–	inactive	–	–	–	inactive	inactive	inactive	inactive	inactive	–	inactive	inactive	inactive	inactive	inactive	inactive	inactive	inactive
CCC(=O)Nc1ccc(Cl)c(Cl)c1	inactive	–	inactive	–	–	–	inactive	inactive	inactive	54.5 µM (active)	inactive	–	inactive	–	inactive	inactive	inactive	49.5 µM (active)	inactive	–
CCC[CH2][Sn]([Cl])([Cl])[CH2]CCC	34.4 nM (active)	786 nM [inconclusive] (active) and 692 nM [inconclusive] (active)	6.24 µM (active) and 2.75 µM (active)	44.2 µM [inconclusive] (active) and 43.6 µM [inconclusive] (active)	–	–	2.46 µM (active) and 770 nM (active)	694 nM (active) and 172 nM (active)	1.39 µM (active) and 686 nM (active)	inactive	–	–	882 nM (active) and 43.6 nM (active)	–	276 nM (active) and 34.4 nM (active)	54.9 nM (active)	–	49.2 nM (active) and 10.9 nM (active)	–	1.39 µM (active) and 486 nM (active)
Nc1ccc([N+](=O)[O-])cc1N	24.3 µM (active) and 43.3 µM (active)	–	–	–	–	–	–	inactive	30.6 µM (active)	61.1 µM (active)	inactive	inactive	inactive	0.968 µM (active)	inactive	inactive	–	48.5 µM (active) and 48.6 µM (active)	inactive	27.3 µM (active) and 30.6 µM (active)
O=C(O)c1nn(Cc2ccc(Cl)cc2Cl)c2ccccc12	inactive	inactive	inactive	95.2 nM [inconclusive] (active) and inactive	6.68 µM (active) and inactive	inactive	inactive	inactive	inactive	inactive	–	–	inactive	54.1 µM (active)	inactive	inactive	inactive	–	inactive	–
[Cl-].[Cl-].[Cl-].[Fe+3]	inactive	–	inactive	–	–	–	inactive	inactive	inactive	inactive	–	–	inactive	inactive	inactive	inactive	inactive	inactive	inactive	–
N#CC(c1ccccc1)c1ccccc1	inactive	–	inactive	–	–	–	inactive	inactive	inactive	–	inactive	–	inactive	inactive	inactive	inactive	inactive	inactive	inactive	–
c1ccc(C2CO2)cc1 (stereo not given)	inactive	–	inactive	–	–	–	inactive	inactive	inactive	inactive	inactive	inactive	inactive	inactive	inactive	inactive	inactive	–	–	inactive
CC1(C)C(C(=O)OC(C#N)c2cccc(Oc3ccccc3)c2)C1(C)C (stereo not given)	inactive	inactive	inactive	inactive	–	inactive	inactive	48.9 µM (active)	inactive	inactive	inactive	–	inactive	inactive	inactive	inactive	inactive	–	inactive	–
C[N+](C)(C)C	inactive	inactive	inactive	inactive	inactive and 49.1 µM (active)	inactive	inactive	inactive	inactive	inactive	inactive	inactive	inactive	inactive	inactive	inactive	–	–	inactive	inactive
Cc1ccc(N=CN(C)C=Nc2ccc(C)cc2C)c(C)c1	inactive and 48.5 µM (active)	inactive	inactive	inactive	inactive	inactive	inactive	inactive	inactive	inactive and 48.8 µM (active)	inactive	–	–	inactive	inactive	inactive	inactive	–	inactive	inactive
O=[N+]([O-])c1ccc(Nc2ccccc2)cc1	48600 nM (active)	–	–	inactive	–	–	48.9 µM (active) and 27.3 µM (active)	30.6 µM (active)	30.9 µM (active) and 27.3 µM (active)	inactive	–	–	–	–	34.4 µM (active)	inactive and 27.5 µM (active)	inactive	48.9 µM (active) and 30.6 µM (active)	inactive	24.5 µM (active) and 24.3 µM (active)
N#Cc1c(Cl)c(Cl)c(Cl)c(C#N)c1Cl	847 nM (active) and 193 nM (active)	3.4 µM [inconclusive] (active)	42.8 µM (active) and 54.9 µM (active)	87.1 µM [inconclusive] (active)	–	–	53.4 µM (active) and 61.1 µM (active)	1.51 µM (active) and 969 nM (active)	1.69 µM (active) and 1.93 µM (active)	inactive	–	–	2.41 µM (active) and 1.55 µM (active)	–	10.7 µM (active) and 3.86 µM (active)	854 nM (active) and 616 nM (active)	–	476 nM (active) and 172 nM (active)	–	inactive and 21.7 µM (active)
CCCCCCCC[N+](C)(CCCCCCCC)CCCCCCCC	inactive and 2.44 µM (active) and 6.11 µM (active)	–	7.75 µM (active) and 27.6 µM (active) and 8.71 µM (active)	–	–	–	inactive and 13.7 µM (active) and 27.3 µM (active)	15.3 µM (active) and 3.44 µM (active) and 15.4 µM (active)	17.2 µM (active) and 4.86 µM (active) and 27.3 µM (active)	inactive	–	–	7.75 µM (active) and 3.47 µM (active) and 5.49 µM (active)	–	12.2 µM (active) and 19.4 µM (active) and 8.63 µM (active)	13.8 µM (active) and 4.37 µM (active)	–	1.37 µM (active) and 2.73 µM (active)	inactive	–
